From PubChem BioAssay (NCI)
About 83,000 compounds went through this panel and 20% of them were active in at least one assay; those are over-represented in the sample as a whole.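 Treatment: one concentration, 48 hours, 96-well format. Scoring: percent growth, with anything below 10 considered active.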 Active and inactive are the calls of the source.

Columns and labels:
Assay in all cases: NCI-60 one-dose screen, 48 h (100 = growth as untreated, 0 = no growth, -100 = all killed)
Conditions in all cases: 10 µM unless noted
[1] = test system: NCI-H23 lung
[2] = test system: NCI-H226 lung
[3] = test system: NCI-H322M lung
[4] = test system: HOP-62 NSCLC
[5] = test system: NCI-H460 lung
[6] = test system: HOP-92 NSCLC
[7] = test system: NCI-H522 lung
[8] = test system: 786-0 renal
[9] = test system: COLO 205 colon
[10] = test system: A549/ATCC NSCLC

Measured: growth

O=C1C=C(SCCO)C(=O)c2ccccc21
active: [1] -39% | [4] -46.9% | [5] 9.52%
inactive: [2] 95.6% | [3] 69.6% | [6] 94.3% | [7] 21.6% | [8] 70.3% | [9] 76.3%

COC12C=C/C(=C(/C(=O)OCc3csc(SC)n3)C(=O)CCCCCCCCC3(OC)C=C/C(=C(/C(=O)OCc4cnc(SC)s4)C(=O)CCCCCCCC1)O3)O2 (stereo unspecified)
inactive: [1] 15.7% | [2] 12% | [3] 46.5% | [4] 58.7% | [5] 27.2% | [6] 78.2% | [7] 24.2% | [8] 35.1% | [9] 25.5%

CC1(C)CC[C@]23CC[C@]4(C)[C@H](CC[C@@H]5[C@@]6(C)CCNCC(C)(C)[C@@H]6CC[C@]54C)[C@H]2[C@H]1OC3
active: [9] -21%
inactive: [1] 95.6% | [2] 96.7% | [3] 99.8% | [4] 97% | [6] 98.9% | [7] 90.1% | [10] 79.3% | [8] 101%

CS(=O)(=O)Nc1cc(-c2ccc3ncnc(Nc4ccc(OCc5ccccn5)c(Cl)c4)c3c2)cnc1Cl
active: [1] -8.13% | [3] 9.88% | [6] -6.05% | [7] -18.3% | [9] -90.9%
inactive: [2] 21.2% | [4] 15.3% | [10] 11.8% | [8] 22.2%

O=C(NC1CCC(Br)CC1)C1CCCC(S(=O)(=O)NC2CCCCC2)C1 (stereo unspecified)
inactive: [2] 19.7% [25 µM] | [3] 41.9% [25 µM] | [4] 13.8% [25 µM] | [5] 14.1% [25 µM] | [8] 36% [25 µM] | [9] 13% [25 µM]
active: [1] -3.95% [25 µM] | [6] -15.2% [25 µM] | [7] -3.79% [25 µM]

O=c1cc(-c2ccccc2)nc(SCc2nc3cc(Cl)c(Cl)cc3[nH]2)[nH]1
inactive: [1] 90.9% | [2] 101% | [3] 90.7% | [4] 93.2% | [6] 104% | [7] 85.3% | [10] 114% | [8] 96.7% | [9] 108%

Cc1ccc(S(=O)(=O)N2CCCN(c3nc(-c4ccccc4)nc4nc(-c5ccccc5)oc34)CC2)cc1
inactive: [1] 100% | [2] 99.5% | [3] 97.3% | [4] 101% | [6] 110% | [7] 83.6% | [10] 106% | [8] 102% | [9] 124%

Ic1ccc(Nc2nc3nonc3nc2Nc2ccc(I)cc2)cc1
inactive: [3] 10.9%
active: [1] 1.49% | [2] 0.546% | [4] -18.3% | [5] 3.11% | [6] -16.4% | [7] -20.2% | [8] 8.27% | [9] -62.7%

Oc1c(I)cc(I)cc1CN(Cc1ccccn1)Cc1ccccn1
inactive: [1] 25.6% | [2] 21.7% | [3] 18.4% | [4] 18.7% | [6] 24.4% | [7] 11.5% | [8] 18.2% | [9] 16%
active: [10] 7.57%

CCCCCCCCCCOC(=O)c1nn(C(C)=O)c2cc(C)c(C)cc12
inactive: [1] 96.3% | [2] 87.8% | [3] 107% | [4] 94.5% | [6] 68.5% | [7] 75.1% | [10] 83.8% | [8] 94.6% | [9] 102%

COc1ccc(C/C(C)=C(\c2ccc(Cl)cc2)c2ccc(OCCN3CCCC3)cc2)cc1
inactive: [1] 85% | [2] 98.1% | [3] 91.6% | [4] 94.6% | [5] 81.9% | [6] 70.5% | [7] 90% | [8] 83.7% | [9] 47.8%

O=C1CCC(C(=O)N/N=C/c2cc(F)ccc2F)N1 (stereo unspecified)
inactive: [1] 95.3% | [2] 99.2% | [3] 99.7% | [4] 103% | [6] 95.4% | [7] 93.7% | [10] 97.6% | [8] 103% | [9] 110%

O=C1Nc2ccc(Cl)cc2/C1=C/c1ccc[nH]1
inactive: [1] 66.3% | [2] 97.4% | [3] 69.4% | [4] 95.8% | [5] 82.3% | [6] 133% | [7] 71.4% | [8] 108% | [9] 126%

c1ccc(-c2c(-c3ccccc3)[n+](Cc3ccc4ccccc4c3)cn2Cc2ccc3ccccc3c2)cc1
active: [1] -74.9% | [2] -75.8% | [3] -20.8% | [4] -86.1% | [5] -78.6% | [6] -83.9% | [7] -85.8% | [8] -92.2% | [9] -86.4%

COc1ccc(C(=O)C/C(=C\c2ccc(O)c(OC)c2)C(=O)NN)cc1
inactive: [1] 68.9% | [2] 91.7% | [3] 82% | [4] 67.4% | [5] 43.6% | [6] 69.5% | [7] 52.1% | [8] 112% | [9] 106%

Cc1cccc(N2C(=O)/C(=C/C(Cl)=C/c3ccc([N+](=O)[O-])cc3)SC2=S)c1C
inactive: [1] 10.4% | [3] 82.2% | [4] 17.2% | [10] 22.6%
active: [2] -38.1% | [6] -28.1% | [7] -29.3% | [8] 1.63% | [9] -31.9%

CC1(C)CC(=O)C2=C(C1)C(c1ccc(Cl)cc1)n1ncc(C#N)c1N2 (stereo unspecified)
inactive: [1] 99.6% | [2] 94.8% | [3] 90.9% | [4] 104% | [5] 106% | [6] 99.3% | [7] 85.7% | [8] 98.9% | [9] 109%

Cn1cc(-c2nc3c(F)cc4[nH]ncc4c3c3c2CCCC3)c(C(F)(F)F)n1
inactive: [1] 37.7% | [2] 67.3% | [3] 47.6% | [4] 31% | [10] 17.3% | [8] 42.7% | [9] 35.6%
active: [6] -7.54% | [7] 0.529%

CN1CCN(Cc2ccc(NC(=O)c3cncc(C#Cc4cnc(N)cc4C#N)c3)cc2C(F)(F)F)CC1
inactive: [1] 15.3% | [3] 17% | [4] 12.1% | [10] 19.2% | [8] 24.9%
active: [2] 7.61% | [6] -5.52% | [7] 9.51% | [9] -31.2%

CN(C)Cc1cc(C(C)(C)C)cc(Br)c1O
inactive: [1] 107% | [2] 101% | [3] 118% | [4] 110% | [6] 87.5% | [7] 103% | [10] 109% | [8] 101% | [9] 102%

N#CSc1c[nH]c2ccc(/C=C/C(=O)/C=C(O)/C=C/c3ccc4[nH]cc(SC#N)c4c3)cc12
inactive: [1] 25.3% | [2] 31.6% | [3] 96.9% | [4] 28.1% | [5] 12.5% | [8] 13.9%
active: [6] -21.3% | [7] -63.9% | [9] -39.7%

CC(C)c1ccc2c(c1)CC[C@H]1[C@](C)(C(=O)OCC#CCN3CCCC3)CCC[C@]21C
inactive: [1] 61.3% | [2] 81.8% | [3] 93.8% | [4] 94.1% | [5] 96.9% | [6] 65.2% | [7] 85.8% | [8] 84.1% | [9] 44.7%

O=c1oc2c(cnc3ccccc32)cc1-c1cccc(Cl)c1
inactive: [1] 101% | [2] 96.2% | [3] 104% | [4] 113% | [5] 106% | [6] 81.7% | [7] 101% | [8] 106% | [9] 118%

Brc1ccc(Nc2nc(Nc3cnc4ccccc4c3)c3[nH]cnc3n2)cc1
inactive: [1] 76% | [2] 64.1% | [3] 105% | [4] 64.6% | [6] 26% | [7] 54.2% | [10] 79.6% | [8] 49.4% | [9] 90.4%

C#CCOc1ccc2nc(CCl)c(Cl)c(Nc3cccc(C(F)(F)F)c3)c2c1
inactive: [1] 87.8% | [2] 84.7% | [3] 98.1% | [4] 93% | [6] 94.6% | [7] 36.4% | [10] 94.7% | [8] 76% | [9] 80%

Clc1ccc(Nc2nnc(CNc3ccccc3)c3ccccc23)cc1
inactive: [2] 25% | [3] 30.4% | [4] 27.4% | [5] 17.7% | [8] 21.4% | [9] 11.9%
active: [1] 9.95% | [6] -19.3% | [7] -5.92%

COc1cc(Cc2cc(OC)c(O)c(OC)c2)cc(OC)c1O
inactive: [1] 87.6% | [2] 106% | [3] 94.2% | [4] 88.9% | [6] 89.6% | [7] 56.5% | [10] 84.1% | [8] 107% | [9] 109%

CCOC(=O)C1=C(c2ccccc2)N=C2N(c3ccccc3)N=C(C(C)=O)N2C1c1ccc(F)cc1 (stereo unspecified)
inactive: [1] 105% | [2] 97.7% | [3] 99.2% | [4] 98.6% | [6] 93.3% | [7] 97.3% | [10] 101% | [8] 99.6% | [9] 113%

Nc1ccc(Br)cc1C(F)(F)F
inactive: [1] 95.3% | [2] 105% | [3] 119% | [4] 102% | [6] 104% | [7] 103% | [10] 102% | [8] 105% | [9] 102%
